# HSP90 refold inh: HSP90 refolding inhibition in rabbit reticulocyte lysate. luciferase refolding luminescence, 3 h. inhibition, % at 5.6 µM. 0.91% of 290,000 active. AID 1789;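 active = inhibition above the screen-wide mean plus 3 SD, computed separately per campaign, cut at about 16% in these data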;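 note: 0% = DMSO wells and 100% = 60 µM geldanamycin wells; inhibitors lower the luminescence because luciferase stays unfolded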
# HSF1 inhib: HSF1 inhibition; NIH3T3-HGL HSE-luciferase, MG132-induced, luminescence 8 h; hits give low values; 0.77% of 300,000 active; activity change, negative = inhibition, % at 7.5 µM (by protocol); AID 2098;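 active = more than half of replicate wells show activity change below -50%, luminescence cut by over half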;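 note: luciferase reports HSF-1 transcriptional activity via heat shock element; 0% = median of DMSO wells and -100% = zero luminescence signal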
# HSF1 activator: increases HSF-1 driven luciferase reporter signal. 1.7% of 300,000 active. activation, % at 9 µM. AID 504408. NIH3T3-HGL HSF-1 luciferase reporter, MG132, 8 h; 100% = twice DMSO control signal;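 active = mean replicate activation of at least 50% with a set share of replicates each reaching 50%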;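 note: 0% = median of the neutral control wells and 100% = twice that signal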
# EBV LMP1 NFkB: inhibitors of Epstein-Barr LMP1-induced NF-kappaB reporter; LMP1-induced NF-kappaB luciferase reporter cells, luminescence; inhibition, % at 12.5 µM; 0.69% of 350,000 active; in the data active = inhibition above about 41%;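 note: 0% = neutral control wells and 100% = reference inhibitor control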
# TROY NFkB inh: inhibitors of TROY-dependent NF-kB signaling; Q293 LMP1-TROYcd NF-kB luciferase reporter, 4 h; inhibition, % at 10 µM; 0.98% of 360,000 active;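 active = compounds whose plate-normalised and pattern-corrected inhibition of the luciferase reporter signal at the single screening dose is 50% or more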
# TWEAK-Fn14 inh: blocks TWEAK-Fn14 interaction in a reporter cell assay | AID 1159606 | TWEAK-stimulated Fn14 reporter cells, luciferase luminescence, 8 h | 2% of 360,000 active | inhibition, % at 10 µM; in the data active = inhibition above about 50%
# * marks the source's active call; other numbers are inactive results; nt = not tested or not shown. A selection: hits, their analogues and other compounds. The true share with any hit is near 4.7%.
SMILES,HSP90 refold inh,HSF1 inhib,HSF1 activator,EBV LMP1 NFkB,TROY NFkB inh,TWEAK-Fn14 inh
COc1ccc(OCc2cccc(C(=O)O)c2)cc1,nt,-90*,-91,86*,-38,53*
O=C(Nc1ccc2ccccc2c1)c1ccccc1Cl,nt,nt,nt,-26,-44,15
CCCN1C(=O)/C(=C/c2ccc(C)s2)SC1=Nc1ccc(OC)cc1,0,1,-11,-9,0,8
N=c1c(S(=O)(=O)c2ccccc2)cc2c(=O)n3ccccc3nc2n1C1CCCC1,5,-2,3,-5,-4,-21
COCCn1c(SCC(=O)N2CCc3ccccc32)nc2c(c1=O)SC(C)C2 (stereo not given),nt,-6,1,89*,2,-5
CCN(CC)c1ccc2cc(C(C)=O)c(=O)oc2c1,0,3,20,-9,-25,-21
O=C(Nc1ccc(Br)c2ccccc12)c1ccc2ccccc2c1O,-3,0,2,16,51*,55*
O=C(CCCSc1nc2ccccc2[nH]1)NCc1ccco1,-3,13,68*,17,-4,2
COc1ccccc1CNc1nc(Nc2cccc(-c3cnco3)c2)c2sccc2n1,nt,nt,nt,nt,75*,98*
COc1cc(OC)c(OC)cc1/C=N/Nc1nc2ccccc2[nH]1,-2,246,267*,10,44,-5
COc1ccc(/C(N)=N/OC(=O)c2cccs2)cc1,15,6,17,-11,22,43
OC1CCN(Cc2ccc3ccccc3c2)CC1,-3,-3,-6,12,-10,97*
C#Cc1ccc(NC(=O)C2(C)CCN2C(=O)CC(c2ccccc2)c2ccccc2)cc1 (stereo not given),nt,nt,nt,nt,16,3
Cc1cc(N/N=C/c2ccc(O)cc2O)nc(-c2ccccc2O)n1,-2,6,10,-2,20,65*
CCc1ccc(N2CC(C(=O)N/N=C/c3cc([N+](=O)[O-])ccc3O)CC2=O)cc1 (stereo not given),-5,-55*,-58,5,13,9
O=Nc1ccc(O)c2ncccc12,7,10,26,17,-14,55*
CCCCNC(=O)C1c2ccccc2OCC(=O)N1C1CC1 (stereo not given),nt,nt,nt,nt,-1,2
O=C(N/N=C/c1ccc[nH]1)c1ccc(COc2cccc3cccnc23)cc1,0,-69*,-74,47*,48,85*
CCOc1ccc(S(=O)(=O)N2CCOCC2)cc1NC(=O)CCN1C(=O)NC2(CCCC2)C1=O,nt,nt,nt,2,7,14
COc1cccc(Sc2ccccc2/C=N/NC(N)=O)c1,0,20,57*,-3,11,0
COCCNC(=O)C1(C)CCN(Cc2cccc(Oc3ccccc3)c2)C1 (stereo not given),nt,nt,nt,nt,-10,4
CCOC(=O)CSc1nnc(-c2c[nH]c3ccccc23)n1CC,-2,-3,-18,9,-4,-4
Cc1ccc2nc(SCC(=O)NCc3ccc(S(N)(=O)=O)cc3)[nH]c2c1,3,1,5,3,8,-18
CC(CN1CCCCC1)NC(=O)c1scnc1-c1ccccc1 (stereo not given),nt,nt,nt,nt,-2,0
CCc1cccc(N=c2c([N+](=O)[O-])nn(-c3ccc4c(c3)OCCO4)n2O)c1,2,-8,-20,10,55*,31
SMILES,HSP90 refold inh,HSF1 inhib,HSF1 activator,EBV LMP1 NFkB,TROY NFkB inh,TWEAK-Fn14 inh
C[C@@H]1COc2cc(N3CCN(Cc4ccccc4F)CC3)ccc2S(=O)(=O)N1,nt,nt,nt,nt,1,17
CCOC(=O)[C@]12CCC=C1N(Cc1ccc(Cl)cc1Cl)C(=O)[C@H](CC(=O)NCc1ccc(OC)c(OC)c1)C2,nt,nt,nt,nt,28,45
CCN(CC)C(=O)CSc1nc2c(sc(=S)n2-c2ccccc2)c(=O)n1Cc1ccco1,-2,43,67*,17,4,-11
N=c1sccn1CC(=O)Nc1cc(Cl)ccc1Oc1ccccc1,1,49,79*,-5,-9,-34
O=[N+]([O-])c1cc(-c2ncccn2)c([N+](=O)[O-])s1,3,95,97*,11,1,10
CC(O)(CS(=O)(=O)Cc1ccccc1)c1ccc(Cl)cc1 (stereo not given),5,13,-5,1,-10,5
Cc1ccc(N2C(=O)[C@@H]3C(C(=O)C(c4ccccc4)c4ccccc4)=NN[C@@H]3C2=O)cc1,3,17,53*,5,2,2
CCCCCCCNC(=O)C1(CC2CC(c3ccccc3)=NO2)CCN(C(=O)OC(C)(C)C)CC1 (stereo not given),nt,nt,nt,2,-50,-23
O=C(NCc1cccnc1)c1cc(C2CCCN(S(=O)(=O)c3cccc4cccnc34)C2)on1 (stereo not given),nt,nt,nt,nt,12,-12
CCOc1ccc(Cl)cc1-c1cc(C(=O)NCc2ccccc2OC)[nH]n1,nt,nt,nt,nt,-9,21
CC1(C(=O)NS(=O)(=O)c2cccc(OC(F)F)c2)CCN1C(=O)Cc1ccsc1 (stereo not given),nt,nt,nt,nt,1,2
Cc1[nH]nc2c1C(c1cc(Br)cs1)C(C#N)=C(N)O2 (stereo not given),-3,65,70*,14,5,61*
CCC(=O)NC1=C(Nc2ccc(N)cc2)C(=O)c2ccccc2C1=O,0,24,29,-11,33,52*
CC(NC(=O)/C=C/c1ccco1)c1nc2ccccc2n1Cc1ccccc1F (stereo not given),-1,33,65*,-9,9,12
CCOC(=O)C1=CCN(S(=O)(=O)c2ccc(C)cc2)C1c1cccc(C)c1 (stereo not given),nt,nt,nt,nt,-20,18
Cc1nc(N2CCN(Cc3ccccc3)CC2)nc2c1C(=O)CCC2,1,-5,3,-7,25,16
Clc1ccc(Cn2ncc3c(N4CCCCC4)ncnc32)cc1,5,5,14,-5,12,22
Cc1cc(Cl)c(S(=O)(=O)Nc2ccc3c(c2)OCCO3)cc1OCC(=O)NC1CCCCC1,2,-7,0,10,59*,56*
CCCC(=O)N1CCC1(C)C(=O)Nc1cccc(OC(C)C)c1 (stereo not given),nt,nt,nt,nt,-8,12
COc1ccc(CCNc2ccncn2)cc1OC,-5,-5,-5,-11,-15,1
CCc1nc2ccc(C(=O)NCCCn3ccnc3)cn2c1N(C)C(=O)c1cccc(OC)c1,nt,nt,nt,nt,-17,4
C#CCN(C(=O)C1CCC(=O)N(CCc2cccc(F)c2)C1)C1CCCCC1 (stereo not given),nt,nt,nt,-32,-65,-39
NC(=O)c1cc(Cc2ccccc2)sc1NC(=O)c1ccco1,-4,94,134*,-37,-62,12
COc1ccc(CNC(=O)Nc2nc(C(N)Cc3ccc(C(F)(F)F)cc3)cs2)cc1 (stereo not given),nt,nt,nt,nt,13,-3
O=C(Nc1ccc(N2CCCC2)c(Cl)c1)c1cccs1,-1,57,82*,-23,-69,-25
Cn1c(-c2ccccc2)cc2onc(-c3ccccc3)c2c1=O,nt,nt,nt,39,73*,91*
